Our source for the outcome and AC50 values is PubChem BioAssay (EPA / NIEHS).

Records with an inconclusive call do not appear. Calls of active or inactive are those of the source. How the source made its calls, unless noted: active means hit-call score of the fitted dose curve at least 0.9, where 1 is the maximum; inconclusive means response in the unintended direction; inactive means score below 0.9.

The target in experiment [1] is Retinoic acid receptor RXR-alpha (Homo sapiens) (UniProt P19793). Description: ATG_RXRa_TRANS: Attagene TRANS-FACTORIAL HepG2 Assay for human Retinoid X Receptor alpha (RXRa) (AID 2283012). The method, boiled down: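 HepG2 cells transiently transfected with GAL4-UAS reporter units and chimeric RXRa-Gal4 protein, treated 24 h. Reporter mRNA measured by RT-PCR, fluorescent labelling, HpaI digestion and capillary electrophoresis. Induction fitted against DMSO.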

Experiment [2] concerns the target human Retinoid X Receptor beta (RXRb), RXRB (gene 6257) (UniProt P28702). Description: ATG_RXRb_TRANS: Attagene TRANS-FACTORIAL HepG2 Assay for human Retinoid X Receptor beta (RXRb) (AID 2283013). In outline:
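HepG2 cells were transiently transfected with multiplexed GAL4-UAS reporters and a chimeric RXRb-Gal4 construct, then exposed for 24 h. Reporter mRNA was quantified by RT-PCR, FAM labeling, HpaI digestion and capillary electrophoresis; gain of signal was scored against DMSO.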

The target of experiment [3] is human Thyroid Receptor alpha (THRa1), THRA (gene 7067) (UniProt P10827). Briefly: ATG_THRa1_TRANS: Attagene TRANS-FACTORIAL HepG2 Assay for human Thyroid Receptor alpha (THRa1) (AID 2283014). The method, boiled down:
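Reporter transcript induction, read by capillary electrophoresis of 6-FAM-labelled RT-PCR products, reflects activity of a transfected THRa1-Gal4 fusion in HepG2 liver cells. Cells were dosed for 24 h; activity was fitted in the positive direction against DMSO.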

Experiment [4] has as its target human Vitamin D Receptor (VDR), VDR (gene 7421) (UniProt P11473). Briefly: ATG_VDR_TRANS: Attagene TRANS-FACTORIAL HepG2 Assay for human Vitamin D Receptor (VDR) (AID 2283022). The method, boiled down:
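Steps: transfect HepG2 with GAL4-UAS-driven reporter constructs; dose compounds 24 h; isolate RNA, reverse-transcribe, PCR-amplify with 6-FAM-labelled primer extension and HpaI digestion; quantify fragments by capillary electrophoresis relative to DMSO.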

Read-out in experiment [5]: E-selectin (Homo sapiens) (UniProt P16581)
Description: BSK_3C_Eselectin: BioMAP Diversity Plus: 3C Assay for Eselectin Biomarker Activity (AID 2283015; active means hit-call score of the fitted dose curve at least 0.9, where 1 is the maximum; inactive means score below 0.9). As to conditions: primary human endothelial cells (HUVEC); actives raise or lower the signal. In outline: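 ELISA read-out of E-selectin on endothelial monolayers after 24 h chemical treatment. Human umbilical vein primary cells served as the system, with DMSO defining baseline activity for bidirectional fitting.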

Read-out in experiment [6]: Interleukin-1 alpha (IL1a), IL1A (gene 3552)
Description: BSK_BE3C_IL1a: BioMAP Diversity Plus: BE3C Assay for Interleukin-1 alpha (IL1a) Biomarker Activity (AID 2283016; active means hit-call score of the fitted dose curve at least 0.9, where 1 is the maximum; inactive means score below 0.9). As to conditions: primary human bronchial epithelial cells; actives raise or lower the signal. The method, boiled down:
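Human primary bronchial epithelial cells, 24 h chemical exposure; IL-1a quantified by ELISA, fitted bidirectionally against DMSO. Cytotoxicity assessed in parallel by SRB total-protein staining at the time of measurement.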

Read-out in experiment [7]: Monocyte Chemoattractant Protein-1 (MCP1), CCL2 (gene 6347)
Briefly: BSK_3C_MCP1: BioMAP Diversity Plus: 3C Assay for Monocyte Chemoattractant Protein-1 (MCP1) Biomarker Activity (AID 2283017; active means hit-call score of the fitted dose curve at least 0.9, where 1 is the maximum; inactive means score below 0.9). As to conditions: primary human endothelial cells (HUVEC); actives raise or lower the signal. The method, boiled down: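 ELISA read-out of MCP-1 from human umbilical vein endothelial cell cultures harvested 24 h post-dosing. Gain or loss of signal was fitted relative to DMSO.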

Read-out in experiment [8]: Monocyte Chemoattractant Protein-1 (MCP1), CCL2 (gene 6347)
Briefly: BSK_4H_MCP1: BioMAP Diversity Plus: 4H Assay for Monocyte Chemoattractant Protein-1 (MCP1) Biomarker Activity (AID 2283018; active means hit-call score of the fitted dose curve at least 0.9, where 1 is the maximum; inactive means score below 0.9). As to conditions: primary human endothelial cells (HUVEC); actives raise or lower the signal. In outline: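 Human umbilical vein endothelial cells (4H system) exposed to chemicals for 24 h in 96-well format. MCP-1 measured by ELISA; bidirectional fitting against DMSO, with SRB total-protein staining in parallel cultures for cytotoxicity.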

Read-out in experiment [9]: Human Leukocyte Antigen - DR isotype (HLADR), HLA-DRA (gene 3122)
Description: BSK_3C_HLADR: BioMAP Diversity Plus: 3C Assay for Human Leukocyte Antigen - DR isotype (HLADR) Biomarker Activity (AID 2283019; active means hit-call score of the fitted dose curve at least 0.9, where 1 is the maximum; inactive means score below 0.9;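 on outcome: ELISA of cell-surface HLA-DR on HUVEC 24 h after dosing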). The settings on record: primary human endothelial cells (HUVEC); actives raise or lower the signal. In outline:
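ELISA readout of surface HLA-DR on human umbilical vein endothelium, taken 24 h after chemical treatment. Gain- and loss-of-signal were both fitted relative to DMSO.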

Read-out in experiment [10]: Interleukin-8 (IL8), CXCL8 (gene 3576)
Description: BSK_3C_IL8: BioMAP Diversity Plus: 3C Assay for Interleukin-8 (IL8) Biomarker Activity (AID 2283020; active means hit-call score of the fitted dose curve at least 0.9, where 1 is the maximum; inactive means score below 0.9). The settings on record: primary human endothelial cells (HUVEC); actives raise or lower the signal. The method, boiled down: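 Primary human umbilical vein endothelial cells were dosed for 24 h. IL-8 was quantified by ELISA and fitted bidirectionally against DMSO. Cytotoxicity was assessed in parallel cultures by SRB staining at 560 nm.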

Read-out in experiment [11]: Monokine induced gamma interferon (MIG), CXCL9 (gene 4283)
Description: BSK_3C_MIG: BioMAP Diversity Plus: 3C Assay for Monokine induced gamma interferon (MIG) Biomarker Activity (AID 2283021; active means hit-call score of the fitted dose curve at least 0.9, where 1 is the maximum; inactive means score below 0.9;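 on AC50: MIG protein level measured by immunoassay in the treated endothelial cultures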). The settings on record: primary human endothelial cells (HUVEC); actives raise or lower the signal. The method, boiled down:
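HUVEC primary endothelial cultures dosed with chemical; MIG quantified by ELISA at 24 h. Data fitted bidirectionally against DMSO control, with parallel SRB total-protein staining for cytotoxicity.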

The nature of experiment [12]: BSK_3C_SRB: Viability Assessment in the BioMAP Diversity Plus: 3C Assay (AID 2283023; active means hit-call score of the fitted dose curve at least 0.9, where 1 is the maximum; inactive means score below 0.9;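 further: fitted both ways against DMSO so a hit may be signal rise or drop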). As to conditions: primary human endothelial cells (HUVEC). The method, boiled down:
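Absorbance at 560 nm of sulforhodamine B-stained (0.1%) total protein served as a cytotoxicity readout in human umbilical vein endothelial cells, 24 h after chemical treatment. Signal was fitted bidirectionally relative to DMSO.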

Read-out in experiment [13]: Matrix Metallopeptidase 1 (MMP1), MMP1 (gene 4312)
Briefly: BSK_BE3C_MMP1: BioMAP Diversity Plus: BE3C Assay for Matrix Metallopeptidase 1 (MMP1) Biomarker Activity (AID 2283024; active means hit-call score of the fitted dose curve at least 0.9, where 1 is the maximum; inactive means score below 0.9). The settings on record: primary human bronchial epithelial cells; actives raise or lower the signal. In outline: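 Human primary bronchial epithelial cells (BE3C system) dosed for 24 h; MMP-1 quantified by ELISA. Bidirectional fit against DMSO; cytotoxicity tracked in parallel cultures by SRB total-protein staining.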

Experiment [14] in a line: BSK_3C_Vis: BioMAP Diversity Plus: 3C Assay for Morphology Visualization (AID 2283025; active means hit-call score of the fitted dose curve at least 0.9, where 1 is the maximum; inactive means score below 0.9;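 further: fitted both ways so gain or loss versus DMSO counts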;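 on AC50: light microscopy image of cell morphology used as background control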). The settings on record: primary human endothelial cells (HUVEC). The method, boiled down:
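Human umbilical vein endothelial cell morphology was inspected by light microscopy 24 h after chemical dosing; scored bidirectionally relative to DMSO.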

Read-out in experiment [15]: Pselectin, SELP (gene 6403)
Briefly: BSK_4H_Pselectin: BioMAP Diversity Plus: 4H Assay for Pselectin Biomarker Activity (AID 2283026; active means hit-call score of the fitted dose curve at least 0.9, where 1 is the maximum; inactive means score below 0.9). As to conditions: primary human endothelial cells (HUVEC); actives raise or lower the signal. In outline: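 Primary human umbilical vein endothelial cells were treated 24 h, and cell-surface P-selectin was then quantified by ELISA. Bidirectional fit versus DMSO; cytotoxicity checked in parallel cultures by SRB total-protein staining.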

A short description of experiment [16]: BSK_4H_SRB: Viability Assessment in the BioMAP Diversity Plus: 4H Assay (AID 2283027; active means hit-call score of the fitted dose curve at least 0.9, where 1 is the maximum; inactive means score below 0.9;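 further: cells exposed to compound for 24 h before staining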;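 on AC50: curves fitted both ways versus DMSO so AC50 may be loss or gain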). The settings on record: primary human endothelial cells (HUVEC). The method, boiled down: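 Human umbilical vein endothelial cells were dosed with chemical and, after 24 h, fixed with 10% TCA, stained with 0.1% sulforhodamine B, and read at 560 nm to give total protein as a cytotoxicity measure. Bidirectional fitting relative to DMSO control.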

Experiment [17] is described as follows: BSK_BE3C_SRB: Viability Assessment in the BioMAP Diversity Plus: BE3C Assay (AID 2283028; active means hit-call score of the fitted dose curve at least 0.9, where 1 is the maximum; inactive means score below 0.9;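 on AC50: fitted both ways so AC50 may mark signal gain or loss versus DMSO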). The settings on record: primary human bronchial epithelial cells. In outline: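 Cells (human bronchial epithelial, primary) are treated with chemicals, and after 24 h the parallel cultures are fixed in 10% TCA. These are then stained with 0.1% SRB and read at 560 nm. Gain or loss of signal is fitted relative to DMSO.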

Read-out in experiment [18]: Thrombomodulin, THBD (gene 7056)
Briefly: BSK_3C_Thrombomodulin: BioMAP Diversity Plus: 3C Assay for Thrombomodulin Biomarker Activity (AID 2283029; active means hit-call score of the fitted dose curve at least 0.9, where 1 is the maximum; inactive means score below 0.9). The settings on record: primary human endothelial cells (HUVEC); actives raise or lower the signal. The method, boiled down: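 Human umbilical vein endothelial cells were exposed to chemicals for 24 h; cell-surface thrombomodulin quantified by ELISA, with bidirectional fitting against DMSO baseline.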

Read-out in experiment [19]: Urokinase-type plasminogen activator receptor (uPAR), PLAUR (gene 5329)
Briefly: BSK_4H_uPAR: BioMAP Diversity Plus: 4H Assay for Urokinase-type plasminogen activator receptor (uPAR) Biomarker Activity (AID 2283030; active means hit-call score of the fitted dose curve at least 0.9, where 1 is the maximum; inactive means score below 0.9). The settings on record: primary human endothelial cells (HUVEC); actives raise or lower the signal. The method, boiled down:
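Cell-surface uPAR ELISA signal, measured 24 h after dosing human umbilical vein endothelial cells, was analyzed with bidirectional fitting relative to DMSO. Parallel SRB staining of total protein tracked overt cytotoxicity.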

Read-out in experiment [20]: Vascular endothelial growth factor receptor 2 (Homo sapiens) (UniProt P35968)
Briefly: BSK_4H_VEGFRII: BioMAP Diversity Plus: 4H Assay for Vascular endothelial growth factor receptor 2 (VEGFR2) Biomarker Activity (AID 2283031; active means hit-call score of the fitted dose curve at least 0.9, where 1 is the maximum; inactive means score below 0.9;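 on AC50: cell-surface VEGFR2 protein level quantified by ELISA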). The settings on record: primary human endothelial cells (HUVEC); actives raise or lower the signal. The method, boiled down:
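ELISA read-out of VEGFRII in primary human umbilical vein endothelium, taken 24 h after chemical treatment. Responses are expressed relative to DMSO, with bidirectional fitting.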

Chain of human Vitamin D Receptor (VDR), VDR (gene 7421) (P11473 whole entry, looked up, the tested form may be a part): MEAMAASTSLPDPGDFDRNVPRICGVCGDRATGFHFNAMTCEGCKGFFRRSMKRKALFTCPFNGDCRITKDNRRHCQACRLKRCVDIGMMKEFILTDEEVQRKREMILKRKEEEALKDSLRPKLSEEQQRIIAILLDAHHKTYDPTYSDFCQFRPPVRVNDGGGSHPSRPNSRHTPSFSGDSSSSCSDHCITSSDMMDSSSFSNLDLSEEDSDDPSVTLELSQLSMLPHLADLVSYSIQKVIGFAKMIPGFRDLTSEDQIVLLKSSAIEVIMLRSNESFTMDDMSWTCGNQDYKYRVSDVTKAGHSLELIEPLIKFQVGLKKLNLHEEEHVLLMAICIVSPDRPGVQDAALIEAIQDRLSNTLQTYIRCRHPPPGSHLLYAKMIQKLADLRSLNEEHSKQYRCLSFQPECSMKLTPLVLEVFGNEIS
Chain of E-selectin (Homo sapiens) (P16581 whole entry, looked up): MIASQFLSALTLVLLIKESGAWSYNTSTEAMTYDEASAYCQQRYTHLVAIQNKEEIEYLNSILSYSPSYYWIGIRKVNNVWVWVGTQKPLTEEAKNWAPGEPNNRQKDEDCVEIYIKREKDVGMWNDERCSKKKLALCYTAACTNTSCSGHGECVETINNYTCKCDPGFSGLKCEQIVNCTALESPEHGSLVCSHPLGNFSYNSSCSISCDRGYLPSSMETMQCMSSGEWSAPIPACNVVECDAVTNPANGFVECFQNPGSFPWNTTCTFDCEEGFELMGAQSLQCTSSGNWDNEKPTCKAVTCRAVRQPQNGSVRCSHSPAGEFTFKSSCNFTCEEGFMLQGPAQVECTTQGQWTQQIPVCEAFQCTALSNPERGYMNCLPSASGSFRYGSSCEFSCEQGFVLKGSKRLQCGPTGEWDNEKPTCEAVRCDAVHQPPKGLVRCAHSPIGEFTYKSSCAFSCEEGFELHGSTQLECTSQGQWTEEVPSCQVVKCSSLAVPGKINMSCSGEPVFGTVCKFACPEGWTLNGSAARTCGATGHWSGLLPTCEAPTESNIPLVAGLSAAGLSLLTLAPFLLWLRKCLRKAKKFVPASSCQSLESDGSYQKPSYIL
Chain of human Thyroid Receptor alpha (THRa1), THRA (gene 7067) (P10827 whole entry, looked up, the tested form may be a part): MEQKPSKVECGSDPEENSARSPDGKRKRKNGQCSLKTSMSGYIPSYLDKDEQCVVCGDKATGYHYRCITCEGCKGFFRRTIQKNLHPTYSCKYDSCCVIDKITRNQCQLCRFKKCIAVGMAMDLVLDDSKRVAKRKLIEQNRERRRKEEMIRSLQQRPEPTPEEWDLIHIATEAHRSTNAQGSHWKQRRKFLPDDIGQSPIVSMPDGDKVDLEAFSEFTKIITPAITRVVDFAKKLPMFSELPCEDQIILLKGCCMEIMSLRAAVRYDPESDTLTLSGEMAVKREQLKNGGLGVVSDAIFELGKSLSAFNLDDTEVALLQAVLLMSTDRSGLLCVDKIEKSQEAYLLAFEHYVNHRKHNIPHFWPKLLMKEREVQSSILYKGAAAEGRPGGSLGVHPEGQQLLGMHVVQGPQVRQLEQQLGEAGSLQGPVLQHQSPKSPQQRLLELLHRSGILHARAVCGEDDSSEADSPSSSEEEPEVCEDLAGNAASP
Chain of Retinoic acid receptor RXR-alpha (Homo sapiens) (P19793 whole entry, looked up, the tested form may be a part): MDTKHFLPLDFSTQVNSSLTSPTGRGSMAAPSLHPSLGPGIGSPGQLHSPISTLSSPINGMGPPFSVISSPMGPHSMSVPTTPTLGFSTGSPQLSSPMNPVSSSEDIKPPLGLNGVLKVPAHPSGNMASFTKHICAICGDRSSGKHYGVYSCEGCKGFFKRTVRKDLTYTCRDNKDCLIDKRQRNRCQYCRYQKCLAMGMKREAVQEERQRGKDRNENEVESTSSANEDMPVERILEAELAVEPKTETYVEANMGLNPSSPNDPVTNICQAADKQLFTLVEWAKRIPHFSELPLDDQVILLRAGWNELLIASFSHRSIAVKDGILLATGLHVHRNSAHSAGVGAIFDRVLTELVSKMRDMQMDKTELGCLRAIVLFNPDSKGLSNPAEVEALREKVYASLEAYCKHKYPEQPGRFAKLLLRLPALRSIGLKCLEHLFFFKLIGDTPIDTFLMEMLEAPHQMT
Chain of human Retinoid X Receptor beta (RXRb), RXRB (gene 6257) (P28702 whole entry, looked up, the tested form may be a part): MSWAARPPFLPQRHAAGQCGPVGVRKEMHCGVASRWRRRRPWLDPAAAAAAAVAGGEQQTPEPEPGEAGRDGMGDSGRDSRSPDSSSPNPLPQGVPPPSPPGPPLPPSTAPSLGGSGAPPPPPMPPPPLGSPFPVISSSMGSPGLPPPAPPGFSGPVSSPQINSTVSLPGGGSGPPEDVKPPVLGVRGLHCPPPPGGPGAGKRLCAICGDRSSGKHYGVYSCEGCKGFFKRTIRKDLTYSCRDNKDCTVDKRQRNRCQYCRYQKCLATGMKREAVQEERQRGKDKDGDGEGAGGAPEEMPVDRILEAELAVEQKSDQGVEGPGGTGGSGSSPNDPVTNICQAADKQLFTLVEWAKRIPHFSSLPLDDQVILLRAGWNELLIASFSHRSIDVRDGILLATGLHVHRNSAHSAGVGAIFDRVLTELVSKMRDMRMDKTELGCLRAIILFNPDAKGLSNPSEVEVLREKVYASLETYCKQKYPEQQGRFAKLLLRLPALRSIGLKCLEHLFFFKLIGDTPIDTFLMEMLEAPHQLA

As to `CCCCC(CC)(CO)CO`, the result in [1] and in experiment [2] was inactive.

For the compound `CCC(Cl)C(Cl)C(Cl)CC(Cl)C(Cl)C(C)Cl` (stereo unspecified), the compound was called inactive in experiment [1], in experiment [3] and in experiment [4]. Besides, the AC50 in experiment [2] is 16.4 µM (active).

In the case of `CC=Cc1ccc(OC)c(OC)c1`, the call in [1], in [2] and in [3] was inactive.

As for `CCc1cc(Cc2cc(CC)cc(C(C)(C)C)c2O)c(O)c(C(C)(C)C)c1`, the outcome in experiment [1] and in experiment [3] was inactive. Further, the AC50 in [2] is 5.71 µM (active).

For the compound `O=C(O)c1ccc(O)cc1`, the call in experiment [1], in experiment [2] and in experiment [3] was inactive.

With `CCCOC(=O)c1c(Cl)c(Cl)c(Cl)c(Cl)c1C(=O)OCCC`, the call in experiment [1], in experiment [3] and in experiment [4] was inactive. Further, the AC50 in experiment [2] is 10.6 µM (active).

With `C=CC(=O)OCCC#N`, the result in experiment [1], in experiment [2] and in experiment [3] was inactive.

In the case of `CC/C=C\CC/C=C/CO`, the outcome in experiment [1] and in experiment [2] was inactive.

Take `Oc1c(Cl)cc(Cl)c(Cl)c1Cc1c(O)c(Cl)cc(Cl)c1Cl`: the call in experiment [1], in [4] and in experiment [18] was inactive. For the same compound, the AC50 in [2] was 12.7 µM (active); in [3] it was 0.657 µM (active); in experiment [5], 13 µM (active); in experiment [6], 2.02 µM (active); in experiment [7] it was 32.6 µM (active); in [8] it was 1.31 µM (active). For the same compound, the AC50 in [9] is 2.48 µM (active); in experiment [10] it was 28.2 µM (active); in [11] it was 31.1 µM (active); in experiment [12], 5.1 µM (active); in experiment [13], 2.26 µM (active); in [14], 13.7 µM (active). Also, the AC50 in experiment [15] was 1.05 µM (active); in [16] it was 6.35 µM (active); in experiment [17] it was 5.21 µM (active); in experiment [19], 2.26 µM (active); in experiment [20], 0.675 µM (active).

For the compound `C=C(C)[C@H]1CC=C(C)C(=O)C1`, the compound was called inactive in experiment [1], in experiment [2], in experiment [3], in [5], in experiment [6] and in experiment [7]. The outcome in experiment [8], in experiment [9], in experiment [10], in experiment [11], in experiment [4] and in experiment [12] was inactive. In addition, the result in experiment [13], in experiment [14], in [15], in [16], in [17] and in experiment [18] was inactive. Further, the outcome in [19] and in experiment [20] was inactive.

As for `C[Si](C)(C)O[Si](C)(C)C`, the outcome in [1], in [2], in experiment [3] and in experiment [4] was inactive.

For the compound `CC(C)CCOC(=O)c1ccccc1`, the result in [1], in experiment [2] and in [3] was inactive.

In the case of `O=C(Nc1ccc2c(c1)Cc1ccccc1-2)C(F)(F)F`, the call in experiment [1], in [2], in [3] and in experiment [4] was inactive.

As for `CN(C)CCOc1ccc(/C(=C(/CCCl)c2ccccc2)c2ccccc2)cc1`, the compound was classed as inactive in experiment [1], in experiment [2] and in experiment [3].

On to `OCCc1ccccc1`, for which the result in [1], in experiment [2] and in experiment [3] was inactive.

For the compound `CCCCOC(=O)CCCCCCCC(=O)OCCCC`, the compound was called inactive in [1], in experiment [2], in [3], in experiment [5], in experiment [6] and in experiment [7]. Besides, the outcome in experiment [8], in experiment [9], in experiment [10], in [11], in [4] and in experiment [12] was inactive. Besides, the result in [13], in [14], in [15], in [16], in experiment [17] and in experiment [18] was inactive. Besides, the result in [19] and in experiment [20] was inactive.

Usually AC50 stands for the midpoint of the concentration-response curve, whichever way the signal moves.
